# Results reported in the emibetuzumab library of Makowski et al. (2022).
# The list shows a part of the results. The true hit rate is not given.
# B1: VH:VL chains; a variant is named by its letters at X, in order (parent)
# chain 1: QVQLVQSGAEVKKPGASVKVSCKASGYTFTDYXMHWVRQAPGQGLEWMGXVNPNXXXTTYNQKFEGRVTMTTDTSTSTAYMELRSLRSDDTAVYYCARXNXLDXWGQGTTVTVSS
# chain 2: DIQMTQSPSSLSASVGDRVTITCSVSSSVSSIYLHWYQQKPGKAPKLLIYSTSNLASGVPSRFSGSGSGTDFTLTISSLQPEDFATYYCQVYSGYPLTFGGGTKVEIK
# Variants of: B1
# Experiment: yeast display scFab, FACS + sequencing
# Conditions: with MET
# How it was run: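 Heavy-chain CDR mutant scFab yeast surface library, enriched by two magnetic rounds on HGFR-Fc-coated Protein A beads and then by FACS. Cells were labelled with 1 nM HGFR-Fc in PBSB with 1% milk and anti-Myc for 3 h at room temperature, and the top 50% antigen-positive cells were gated. Round-3 sorted and input populations were deep sequenced in two replicates. Antigen binding call: positive if a sequence occurred in both antigen-positive samples, negative if it occurred only in input.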
row,Variant,antigen binding call
1,DGRGNSGD,no binding
2,YKRGSSGD,binds
3,YKRGGSGD,binds
4,YGRGNSGD,binds
5,YKRRNSGD,no binding
6,YEGTGSGD,no binding
7,VGRGNSGD,no binding
8,STGGGDGV,no binding
9,STAGSASD,no binding
10,DARGGSLS,no binding
11,YRRGGSLS,binds
12,YEGTGSLS,no binding
13,YRRGSALS,binds
14,YRRGSSLS,binds
15,VKGASDGA,no binding
16,YKRGSDGA,binds
17,YKRGSFGA,no binding
18,YKRGSSGA,binds
19,YKEKGDGA,no binding
20,VKRGSSGA,binds
21,VTRGASGA,no binding
22,VTRGDSGA,no binding
23,DAGGGSSD,no binding
24,SETTDAGV,no binding

row,Variant,antigen binding call
1,STKRSFWA,no binding
2,YRGESAVD,binds
3,DTGTGSVD,no binding
4,YRGEASVD,binds
5,YRGKDSVD,binds
6,VTGTGSVD,no binding
7,YRGTGSVD,binds
8,YKGKDSVD,no binding
9,DAEKDSGA,no binding
10,VTKESAAV,no binding
11,DEGGTSVD,no binding
12,YRGKSSVD,binds
13,YRGKASVD,binds
14,YGGKNSVD,no binding
15,YRGGTSVD,binds
16,YRTKAAVD,binds
17,VTGTSDVA,no binding
18,VTGGDDWF,no binding
19,DREGDYLY,no binding
20,YTGGDSVA,no binding
21,YRGKAAVD,binds
22,VTGGDSVD,no binding
23,YAGAAAVD,no binding
24,YTGGDSVD,binds

row,Variant,antigen binding call
1,DAGTDAGD,no binding
2,YRTGDSAA,binds
3,DRAGDDLA,no binding
4,YRTGDSSA,binds
5,DRAGDSSA,no binding
6,YRAGDSSA,binds
7,SAAGGAAD chain 1 L45S,no binding
8,DTREGDVY,no binding
9,VKERGDGV,no binding
10,FARENFLA chain 1 V51A,no binding
11,VAKADDWF,no binding
12,YRTRAAWD,binds
13,YAGRAAWD,no binding
14,YRTRSAGD,binds
15,YRGRSAWD,binds
16,YGTRSAAD,no binding
17,YRTRSAWD,binds
18,SEEEGDWV,no binding
19,AKEADDVA,no binding
20,YTGTSDLV,no binding
21,VTTKSDSV,no binding
22,VTTRADVA,no binding
23,FRRRGSGD,binds
24,VRRRGAGD,binds

row,Variant,antigen binding call
1,VRRRGSGD,binds
2,VEEEGAGD,no binding
3,VEKEGAGD,no binding
4,VGGGGDGS,no binding
5,DTTGGDGV,no binding
6,SEKKSAGA,no binding
7,YRGKGAAF,binds
8,YEGGGDWF,no binding
9,YRGGGAAF,binds
10,VKGKGAAF,no binding
11,YRAGGAAF,binds
12,YGARGAAF,no binding
13,YRGGDAAF,binds
14,FAGGGDAV,no binding
15,VRAGDDAV,no binding
16,VRAGGDAV,binds
17,VRAGGDAA,binds
18,VRTKADAV,no binding
19,VRERGDAA,no binding
20,VRGGGDAA,no binding
21,YRRGGAGF,binds
22,YRRGDAAF,binds
23,YRKGGAWF,binds
24,DRRGDDVF,no binding

row,Variant,antigen binding call
1,YRRESAGF,binds
2,VAEKDDGS,no binding
3,SGGTGDVF,no binding
4,FTGEADAS,no binding
5,AARADSWV,no binding
6,YRRGDAGF,binds
7,YRRGSAGF,binds
8,ARRGGSGF,no binding
9,YRKGGAGF,binds
10,YRRGSSGF,binds
11,YAGGDDGA,no binding
12,SETTDSSA,no binding
13,DAGGGYGV,no binding
14,AGERNVAS,no binding
15,YRRKGALV,binds
16,YRRKGASV,binds
17,YRRGGALV,binds
18,ATKAASWV,no binding
19,FRGGGSGS,binds
20,FRGGSSGS,binds
21,FRGGDYGS,no binding
22,ATTGGDWD,no binding
23,YRKRGAGA,binds
24,YRKRGAAA,binds

row,Variant,antigen binding call
1,VTGEDAGS,no binding
2,YRGKGALS,binds
3,YAGRGDAS,no binding
4,YKGRGAAS,binds
5,YRGGGDVS,binds
6,YRERSDVS,no binding
7,YTGTSDVS,no binding
8,YAGRGSAS,no binding
9,YKTGGASS,binds
10,YTGTSDVY,no binding
11,FTRGADAV,no binding
12,DAGGDDVY,no binding
13,YAGRGDVS,no binding
14,YKGRGASS,binds
15,YKGRGALS,binds
16,YKGRGAVS,binds
17,VRGRGALS,binds
18,YKTRGAVS,no binding
19,YKGEGFSS,no binding
20,VETEGAVY,no binding
21,DKEGGDGV,no binding
22,AATTDSGV,no binding
23,VREGDDAV,no binding
24,DRGGGDAS,no binding

row,Variant,antigen binding call
1,YRGGSDGS,binds
2,YRGKSDGS,no binding
3,YRGRGALS,binds
4,YRGGGALS,binds
5,DRAGDDGS,no binding
6,SEARSDVV,no binding
7,SRTRGFVV,no binding
8,YKGEGDVV,no binding
9,FRERGAVV,binds
10,FRTRGAVV,binds
11,YKERGDVV,binds
12,SKERGDVV,no binding
13,YRERGAVV,binds
14,DREEGAVV,no binding
15,VAETAAAA,no binding
16,AEARAAGS chain 1 V37I,no binding
17,VARAADAD,no binding
18,ATGEGDWS,no binding
19,VGATSFSA,no binding
20,YKGGSSGV,binds
21,YKGGSFGV,no binding
22,YEKGGDGV,no binding
23,YKKGGSGV,binds
24,YKERASGV,no binding

row,Variant,antigen binding call
1,YKGAASGV,no binding
2,YKAGGSGV,binds
3,FTGTSAAF,no binding
4,VTEGDDVF,no binding
5,YRKGSSWD,binds
6,YRKGSAWD,binds
7,DGKEGYWA,no binding
8,DAEGDDGA,no binding
9,YRGAGSLD,binds
10,YRGAGFVD,no binding
11,FRGAGSVA,binds
12,YRGAGSVD,binds
13,FRGAGSVD,binds
14,SKTKSDVA,no binding
15,SKERGDWV,no binding
16,VERKGYLA,no binding
17,VETGNSSA,no binding
18,AGGGNAGD,no binding
19,VRRGSSAF,binds
20,VGGTSSAD,no binding
21,VRGGDDVF,no binding
22,VRGRSSLF,binds
23,VRRGSSAD,binds
24,VRGRSDVF,no binding

row,Variant,antigen binding call
1,VRRGSSLF,binds
2,VREAADSF,no binding
3,DAKENAVY,no binding
4,YTGGDDVY,no binding
5,VAEATDLY,no binding
6,DAGGASLD,no binding
7,STATADVA,no binding
8,SAGEGDWV,no binding
9,AKTRDFVA,no binding
10,DTAGDAAV,no binding
11,VKETSVLF,no binding
12,VKRGSSLF,binds
13,VRRGSSAS,binds
14,VAKRDSAS,no binding
15,FKRGSSLF,binds
16,FKAEAFSF,no binding
17,VRTEDDAS,no binding
18,FERTSALF,no binding
19,VAGTGSSV,no binding
